Where “and” joins values, the source holds several entries; their conditions need not be identical. Equal entries are not always repeated. The whole screen tested about 5,500 compounds, of which about 2,000 (36%) were called active. About 18% were inconclusive and are not listed. Cut-off read from the data, not from the text of the source: active = normalized growth mostly below about 0.91 (no sharp cut-off); inconclusive = no clear call, values can overlap the other calls; inactive = mostly above about 0.92. Some of the results follow.
Experiment: chemical genetic growth profiling, strain panel (AID 1159580);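 note: tested at 20 µM; growth read once vehicle control cultures reached saturation at 30 °C; 1 = growth at the plate median or of vehicle wells; lower values mean less growth of the strain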
Details: S. cerevisiae deletion strains, growth OD

Measured: normalized growth

Nc1c2c(nc3ccccc13)CCCC2O (stereo not drawn)
inactive: locus YAL021C, strain ccr4, active compounds read low 1.01 | locus YAL026C, strain drs2, active compounds read low 1.01 | locus YAL030W, strain snc1, active compounds read low 1.01 | locus YAL040C, strain CLN3, active compounds read low 1.05 | locus YBL061C, strain skt5, active compounds read low 1.01 | locus YBR009C, strain hhf1, active compounds read low 1 | locus YBR021W, strain FUR4, active compounds read low 0.94 | locus YBR023C, strain chs3, active compounds read low 1.01 | locus YBR171W, strain sec66, active compounds read low 1 | locus YBR229C, strain ROT2, active compounds read low 1.01 | locus YBR231C, strain swc5, active compounds read low 0.998 | locus YBR279W, strain paf1, active compounds read low 1.02 | locus YCL011C, strain gbp2, active compounds read low 1.01 | locus YCL016C, strain dcc1, active compounds read low 1 | locus YCL029C, strain bik1, active compounds read low 0.974 | locus YCL061C, strain MRC1 (second series), active compounds read low 1.01 | locus YCL061C, strain MRC1, active compounds read low 1.03 | locus YCL069W, strain vba3, active compounds read low 1.01 | locus YCR088W, strain abp1, active compounds read low 1 | locus YDL005C, strain med2, active compounds read low 1 | locus YDL035C, strain GPR1, active compounds read low 0.994 | locus YDL040C, strain nat1, active compounds read low 1.01 | locus YDL074C, strain BRE1, active compounds read low 1.04 | locus YDL101C, strain DUN1, active compounds read low 1.01 | locus YDL134C, strain PPH21, active compounds read low 1.01 | locus YDL185W, strain tfp1, active compounds read low 0.964 | locus YDL192W, strain arf1, active compounds read low 0.987 | locus YDR001C, strain nth1, active compounds read low 1.01 | locus YDR069C, strain doa4, active compounds read low 1 | locus YDR101C, strain arx1, active compounds read low 0.995 | locus YDR137W, strain rgp1, active compounds read low 1.01 | locus YDR159W, strain sac3, active compounds read low 0.997 | locus YDR162C, strain NBP2, active compounds read low 0.985 | locus YDR195W, strain ref2 0.917 | locus YDR297W, strain sur2, active compounds read low 1.01 | locus YDR318W, strain mcm21, active compounds read low 0.982 | locus YDR334W, strain swr1, active compounds read low 1.01 | locus YDR335W, strain msn5, active compounds read low 1.01 | locus YDR363W, strain ESC2, active compounds read low 1 | locus YDR388W, active compounds read low 0.985 | locus YDR392W, strain spt3, active compounds read low 0.902 | locus YDR502C, strain sam2, active compounds read low 0.998 | locus YEL003W, strain gim4, active compounds read low 1.01 | locus YEL037C, strain rad23, active compounds read low 1.01 | locus YEL061C, strain CIN8 (second series), active compounds read low 1.01 | locus YEL061C, strain CIN8, active compounds read low 1.03 | locus YER002W, strain NOP16, active compounds read low 1.01 | locus YER015W, strain faa2, active compounds read low 1 | locus YER016W, strain bim1, active compounds read low 0.991 | locus YER110C, active compounds read low 0.981 | locus YER111C, strain swi4, active compounds read low 1 | locus YER155C, strain BEM2 (second series), active compounds read low 1 | locus YER155C, strain BEM2, active compounds read low 0.994 | locus YER167W, strain BCK2, active compounds read low 1 | locus YFR010W, strain ubp6, active compounds read low 1 | locus YGL078C, strain dbp3, active compounds read low 0.992 | locus YGL086W, strain mad1, active compounds read low 1.01 | locus YGL167C, strain pmr1, active compounds read low 1 | locus YGL173C, strain kem1, active compounds read low 1.01 | locus YGL227W, strain vid30, active compounds read low 0.995 | locus YGL240W, strain doc1, active compounds read low 0.987 | locus YGL248W, strain PDE1, active compounds read low 1.02 | locus YGL253W, strain hxk2, active compounds read low 1 | locus YGR078C, strain PAC10, active compounds read low 1.03 | locus YGR135W, strain pre9, active compounds read low 0.979 | locus YGR229C, strain SMI1, active compounds read low 1.02 | locus YGR252W, strain gcn5, active compounds read low 0.998 | locus YHR013C, strain ard1, active compounds read low 0.945 | locus YHR027C, strain rpn1, active compounds read low 1.01 | locus YHR030C, strain SLT2, active compounds read low 0.993 and 0.981 | locus YHR079C, strain IRE1 (second series), active compounds read low 0.976 | locus YHR079C, strain IRE1, active compounds read low 0.983 | locus YHR094C, strain hxt1, active compounds read low 0.992 | locus YHR129C, strain ARP1, active compounds read low 1 | locus YHR142W, strain chs7, active compounds read low 1.03 | locus YHR200W, strain rpn10, active compounds read low 0.973 | locus YIL066C, strain RNR3, active compounds read low 1.02 | locus YIL073C, strain SPO22, active compounds read low 0.912 | locus YIL125W, strain kgd1, active compounds read low 0.996 | locus YIR030C, strain dcg1, active compounds read low 0.979 | locus YJL092W, strain hpr5, active compounds read low 1.03 | locus YJL095W, strain BCK1 (second series), active compounds read low 1.01 | locus YJL095W, strain BCK1, active compounds read low 1.05 and 0.988 | locus YJL115W, strain asf1, active compounds read low 1 | locus YJL129C, strain trk1, active compounds read low 1.05 | locus YJL134W, strain LCB3, active compounds read low 0.996 | locus YJL154C, strain vps35, active compounds read low 1.01 | locus YJL164C, strain tpk1, active compounds read low 1.02 | locus YJL166W, strain qcr8, active compounds read low 1.01 | locus YJL168C, strain set2, active compounds read low 0.991 | locus YJL187C, strain SWE1 (second series), active compounds read low 1.03 | locus YJL187C, strain SWE1, active compounds read low 1.02 | locus YJR043C, strain POL32, active compounds read low 1.02
